The record followed here is PubChem BioAssay AID504334 (NMMLSC, 2011).

Structures are written as SMILES. Unmarked numbers belong to inactive results.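 How the source made its calls: active means response relative to DMSO over 150%; inconclusive means yeast strain with under 70 recorded events; inactive means the rest.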

The nature of this experiment: yeast AGP1-GFP fluorescence change, single-dose confirmation – cell-based, flow cytometry, S. cerevisiae, cherry pick set 3 (AID 504334).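 Further: median GFP fluorescence per well by flow cytometry over the all cells gate; ratio of sample to mean DMSO control signal so DMSO = 100% not 0%.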 To be noted: S. cerevisiae AGP1-GFP strain, 3 h, at 10 µM, stronger effect = higher value. (In flow cytometry, cells or beads pass a laser one at a time.)
Take `Cc1ccc2c(Cl)cc(Cl)c(O)c2n1`: the percent response vs DMSO is 109%.

On to `COc1cccc(N/C(C)=C/C(=O)c2ccc(Br)cc2)c1`, for which the percent response vs DMSO was 101%. For `Cc1ccc(Nc2nc(N)[nH]c(=O)c2N=O)cc1` the value was 101%. Next, `CS(=O)(=O)Oc1ccc(Br)c2cccnc12`: 96.4%. In the case of `CSc1nc(S(C)(=O)=O)nc2[nH]c(=O)[nH]c12`, the percent response vs DMSO was 103%. For `CCCC(=O)Nn1cnc2c(c1=O)C1(CCCC1)Cc1ccccc1-2` the value was 101%; for `FC(F)Oc1cccc2cccnc12`, 96.4%; for `Oc1ccc(Cl)c2cccnc12`, 109%. Next, `CNc1nc(N)c([N+](=O)[O-])c(Nc2ccccc2OC)n1`: 89.8%; `NC(=O)COc1cccc2cccnc12`: 98.1%.

With `COc1cc(=O)n(C)c2c(O)cccc12`, the percent response vs DMSO is 98.1%.

For the compound `COc1cccc(NC(=O)CC(C)=O)c1`, the percent response vs DMSO is 98.8%.

For the compound `COC(=O)c1cc(=O)c2cccc(OC)c2[nH]1`, the percent response vs DMSO was 99.4%.

Regarding `Cc1ccc(Nc2cc(=O)[nH]c(=O)[nH]2)cc1Cl`, the percent response vs DMSO is 102%. Next, `O=C(N/N=C/c1ccccc1F)c1cccc2ccccc12`: 101%; `COC1=C/C(=C/c2c(N)n3cc(C)sc3nc2=O)C=CC1=O`: 100%; `Nc1ncnc(Nc2cc(Cl)cc(Cl)c2)c1[N+](=O)[O-]`: 98.8%. As to `COCCCNc1nc(N)c([N+](=O)[O-])c(Nc2ccccc2OC)n1`, the percent response vs DMSO is 103%. For `CC(=O)C(Cl)C(=O)Nc1ccccc1` (centres undefined) the value was 105%. Next, `CCN(CC)c1ncnc2ccc(Br)cc12`: 97.8%; `Nc1nc(NCCOCCO)nc(Nc2cccc(F)c2)c1[N+](=O)[O-]`: 98.1%; `Cn1c(=O)c2c(n3cnnc13)-c1ccccc1CC21CCCC1`: 104%. Regarding `COc1ccccc1Nc1nc(NCC(C)C)nc(N)c1[N+](=O)[O-]`, the percent response vs DMSO was 101%.

As for `OCc1ccnc2c(O)cccc12`, the percent response vs DMSO is 100%. Next, `O=C(Nc1ccccc1Cl)ON=C1c2ccccc2-c2ccccc21`: 99.1%; `COc1ccc(OC)c2c(C)cc(C)nc12`: 97.1%; `Cc1ccc2nc(-c3ccc(NC(=O)c4cccnc4)cc3)oc2c1`: 93.8%. Next, `C/C(=C\C(=O)c1ccc(Cl)cc1)Nc1ccc(Br)cc1`: 99.8%.

As for `Cc1cccc(C)c1Nc1ncnc(N)c1[N+](=O)[O-]`, the percent response vs DMSO was 102%. Take `Oc1ccc(F)c2cccnc12`: the percent response vs DMSO was 102%. For `Cn1c(NCCO)nc2c(c1=O)C1(CCCCC1)Cc1ccccc1-2` the value was 104%; for `CC(=O)Nn1cnc2c(c1=O)C1(CCCC1)Cc1ccccc1-2`, 99.1%. Next, `Cc1cn2c(N)c(C=C3C=C(Cl)C(=O)C(Cl)=C3)c(=O)nc2s1`: 101%. For the compound `O=C1c2ccccc2C(=O)c2c1cccc2N(CCO)CCO`, the percent response vs DMSO is 98.8%. Turning to `OCCN1CCN(c2ncnc3ccc(Br)cc23)CC1`, the percent response vs DMSO is 99.8%.

As for `C=CCNc1ncnc2ccc(Br)cc12`, the percent response vs DMSO was 101%.

With `COc1ccccc1Nc1nc(NCCO)nc(N)c1[N+](=O)[O-]`, the percent response vs DMSO was 99.1%.

For the compound `COc1ccc(NC(=O)O/N=C2/CCCc3ccc(OC)cc32)cc1`, the percent response vs DMSO is 95.8%. Next, `CNc1cccc2c1C(=O)c1ccccc1C2=O`: 100%.
